# For some assays here: Measured potencies and affinities stand elsewhere.
# Columns and labels:
# Parameters in all cases: scale not given: direction of the effect not stated beside the values
# [1] = target: Protein translocase subunit SecA (Escherichia coli (strain K12)) (UniProt P10408); assay: Assay to Identify E. coli SecA ATPase Inhibitors; format: functional; details: 30 µM
# [2] = target: T1, Ubiquitin-activating enzyme e1, putative (Leishmania donovani (strain BPK282A1)) (UniProt E9BSI1); assay: Leishmania donovani Ubiquitin Activating Enzyme (LdE1); format: functional; details: 30 µM
# T1 sequence (whole entry): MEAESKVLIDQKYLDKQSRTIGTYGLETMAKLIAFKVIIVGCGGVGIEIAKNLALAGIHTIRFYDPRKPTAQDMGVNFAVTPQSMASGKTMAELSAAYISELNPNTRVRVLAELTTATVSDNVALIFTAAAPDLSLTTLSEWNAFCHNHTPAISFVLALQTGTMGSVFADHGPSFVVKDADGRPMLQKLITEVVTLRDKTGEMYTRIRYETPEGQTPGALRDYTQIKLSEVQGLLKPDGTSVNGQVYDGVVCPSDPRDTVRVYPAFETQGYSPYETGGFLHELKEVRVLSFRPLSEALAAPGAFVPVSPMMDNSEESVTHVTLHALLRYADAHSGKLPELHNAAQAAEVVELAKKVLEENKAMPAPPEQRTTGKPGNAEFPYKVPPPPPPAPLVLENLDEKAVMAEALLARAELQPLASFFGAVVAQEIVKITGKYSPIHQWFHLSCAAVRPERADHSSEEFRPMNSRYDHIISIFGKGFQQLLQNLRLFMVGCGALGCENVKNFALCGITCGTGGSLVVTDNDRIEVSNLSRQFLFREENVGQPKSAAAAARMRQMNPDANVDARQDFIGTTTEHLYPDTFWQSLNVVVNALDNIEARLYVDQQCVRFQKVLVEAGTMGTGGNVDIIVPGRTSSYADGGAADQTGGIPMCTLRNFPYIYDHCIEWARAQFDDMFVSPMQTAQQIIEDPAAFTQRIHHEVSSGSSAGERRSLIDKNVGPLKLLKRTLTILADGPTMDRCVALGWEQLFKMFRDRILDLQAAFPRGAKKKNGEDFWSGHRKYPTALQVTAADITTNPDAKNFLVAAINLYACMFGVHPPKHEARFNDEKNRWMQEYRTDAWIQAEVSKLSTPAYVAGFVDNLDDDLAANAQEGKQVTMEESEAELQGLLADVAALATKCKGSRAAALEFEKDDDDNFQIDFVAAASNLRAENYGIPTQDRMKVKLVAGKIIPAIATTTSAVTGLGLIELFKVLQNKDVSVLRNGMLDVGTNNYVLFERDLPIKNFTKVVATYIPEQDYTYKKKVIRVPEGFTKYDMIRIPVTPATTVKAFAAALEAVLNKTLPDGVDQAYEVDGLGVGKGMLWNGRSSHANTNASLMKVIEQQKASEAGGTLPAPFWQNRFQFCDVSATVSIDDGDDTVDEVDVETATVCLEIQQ
# [3] = target: AMP-activated protein kinase, AMPK (Homo sapiens) (UniProt P54646+O43741+P54619+Q9UGJ0+Q9Y478+Q13131+Q9UGI9); assay: AMP-dependent Kinase enzyme assay. An in vitro enzyme assay that detects ADP turnover that is directly proportional to AMPK activity. This uses naive AMPK that is activated during the assay with MK-8722; format: functional; details: 30 µM
# [4] = target: Sialic acid-binding Ig-like lectin 9 (Homo sapiens) (UniProt Q9Y336); assay: Hs-Siglec9 ALPHAscreen SOP 20170721; details: 10 µM
# Chain of Sialic acid-binding Ig-like lectin 9 (Homo sapiens) (Q9Y336 whole entry): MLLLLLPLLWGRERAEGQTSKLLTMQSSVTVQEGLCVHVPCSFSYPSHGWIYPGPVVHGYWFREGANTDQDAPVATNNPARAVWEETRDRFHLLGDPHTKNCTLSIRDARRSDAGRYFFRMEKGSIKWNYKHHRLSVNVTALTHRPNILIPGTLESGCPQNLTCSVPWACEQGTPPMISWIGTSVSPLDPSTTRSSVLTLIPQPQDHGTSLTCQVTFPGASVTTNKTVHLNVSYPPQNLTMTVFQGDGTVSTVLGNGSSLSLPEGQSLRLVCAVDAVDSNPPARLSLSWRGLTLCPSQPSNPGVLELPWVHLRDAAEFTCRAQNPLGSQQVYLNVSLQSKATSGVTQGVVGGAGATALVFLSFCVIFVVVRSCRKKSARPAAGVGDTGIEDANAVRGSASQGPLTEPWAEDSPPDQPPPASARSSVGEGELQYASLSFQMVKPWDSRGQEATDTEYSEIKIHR
# [5] = test system: Trypanosoma cruzi; assay: Trypanosoma cruzi phosphomannomutase and mannose-1-phosphate guanylyltransferase assay; format: functional; details: 10 µM
# [6] = target: T2, Arginase-2, mitochondrial (Homo sapiens) (UniProt P78540); assay: in vitro enzyme assay to detect the production of urea directly proportional to the activity of Arginase II; format: functional; details: 33.3 µM; further: in the data most compounds retested in dose-response had high values
# T2 sequence (whole entry): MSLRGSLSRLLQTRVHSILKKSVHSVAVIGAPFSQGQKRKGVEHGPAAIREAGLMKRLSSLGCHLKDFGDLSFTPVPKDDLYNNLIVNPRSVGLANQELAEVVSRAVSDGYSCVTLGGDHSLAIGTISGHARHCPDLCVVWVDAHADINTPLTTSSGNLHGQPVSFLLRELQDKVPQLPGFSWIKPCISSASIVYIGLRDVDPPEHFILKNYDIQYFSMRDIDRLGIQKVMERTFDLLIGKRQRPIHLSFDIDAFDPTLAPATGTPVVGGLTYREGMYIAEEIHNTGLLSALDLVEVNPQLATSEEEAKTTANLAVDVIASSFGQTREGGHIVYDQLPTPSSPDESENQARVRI
# [7] = target: T3, Proteasome subunit beta (Trypanosoma cruzi) (UniProt O96673); assay: Trypanosoma cruzi proteasome chymotrypsin-like activity (TcProtChymo) assay.; further: in the data most compounds retested in dose-response had high values; format: functional; details: 9.37 µM
# T3 sequence (whole entry): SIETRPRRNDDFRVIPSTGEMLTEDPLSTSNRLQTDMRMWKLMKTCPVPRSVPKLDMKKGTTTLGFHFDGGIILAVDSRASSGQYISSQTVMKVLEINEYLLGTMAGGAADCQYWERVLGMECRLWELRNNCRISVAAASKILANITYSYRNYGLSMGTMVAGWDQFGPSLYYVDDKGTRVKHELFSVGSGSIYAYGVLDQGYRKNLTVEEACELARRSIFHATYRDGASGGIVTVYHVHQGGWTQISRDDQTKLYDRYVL
# [8] = species on record: Homo sapiens; assay: To identify inhibition of the IFN signalling (Jak-Stat) pathway via expression of an eGFP reporter gene under the control of an IFN-stimulated response element (ISRE) containing MxA promoter.; format: functional; details: 30 µM
# [9] = target: T4, Tyrosyl-tRNA synthetase, putative (Trypanosoma cruzi (strain CL Brener)) (UniProt Q4DSP6); assay: Trypanosoma cruzi tyrosyl tRNA synthetase (TcYRS) _High Tyrosine SOP; format: functional; details: 30 µM; further: in the data most compounds retested in dose-response had high values
# T4 sequence (whole entry): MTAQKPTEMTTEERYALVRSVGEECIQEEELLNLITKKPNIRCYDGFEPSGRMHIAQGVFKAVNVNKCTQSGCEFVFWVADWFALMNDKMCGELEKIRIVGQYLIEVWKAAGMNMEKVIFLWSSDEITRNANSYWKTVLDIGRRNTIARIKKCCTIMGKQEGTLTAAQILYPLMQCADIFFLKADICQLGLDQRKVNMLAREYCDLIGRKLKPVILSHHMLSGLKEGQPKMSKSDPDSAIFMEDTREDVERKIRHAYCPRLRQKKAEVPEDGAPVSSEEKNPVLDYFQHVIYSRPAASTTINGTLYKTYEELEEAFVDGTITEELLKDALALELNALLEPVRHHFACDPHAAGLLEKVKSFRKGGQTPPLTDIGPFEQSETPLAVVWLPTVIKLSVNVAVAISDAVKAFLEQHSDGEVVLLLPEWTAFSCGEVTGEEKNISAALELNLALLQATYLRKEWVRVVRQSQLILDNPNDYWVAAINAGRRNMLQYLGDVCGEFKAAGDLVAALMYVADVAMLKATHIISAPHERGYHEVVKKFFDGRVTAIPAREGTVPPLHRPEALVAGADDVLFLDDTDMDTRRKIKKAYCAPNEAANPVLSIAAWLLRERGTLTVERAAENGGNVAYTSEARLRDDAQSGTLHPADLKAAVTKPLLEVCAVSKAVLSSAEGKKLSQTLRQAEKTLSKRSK
# [10] = target: T4, Tyrosyl-tRNA synthetase, putative (Trypanosoma cruzi (strain CL Brener)); assay: Trypanosoma cruzi tyrosyl tRNA synthetase (TcYRS) SOP; format: functional; details: 30 µM
# [11] = target: Chromo domain-containing protein 1 (Saccharomyces cerevisiae (strain ATCC 204508 / S288c) (Baker's yeast)) (UniProt P32657); assay: ScCHD-1 Enzyme Inhibition Assay; format: functional; details: 30 µM; further: in the data most compounds retested in dose-response had high values
# Chain of Chromo domain-containing protein 1 (Saccharomyces cerevisiae (strain ATCC 204508 / S288c) (Baker's yeast)) (P32657 whole entry, the tested form may be a part): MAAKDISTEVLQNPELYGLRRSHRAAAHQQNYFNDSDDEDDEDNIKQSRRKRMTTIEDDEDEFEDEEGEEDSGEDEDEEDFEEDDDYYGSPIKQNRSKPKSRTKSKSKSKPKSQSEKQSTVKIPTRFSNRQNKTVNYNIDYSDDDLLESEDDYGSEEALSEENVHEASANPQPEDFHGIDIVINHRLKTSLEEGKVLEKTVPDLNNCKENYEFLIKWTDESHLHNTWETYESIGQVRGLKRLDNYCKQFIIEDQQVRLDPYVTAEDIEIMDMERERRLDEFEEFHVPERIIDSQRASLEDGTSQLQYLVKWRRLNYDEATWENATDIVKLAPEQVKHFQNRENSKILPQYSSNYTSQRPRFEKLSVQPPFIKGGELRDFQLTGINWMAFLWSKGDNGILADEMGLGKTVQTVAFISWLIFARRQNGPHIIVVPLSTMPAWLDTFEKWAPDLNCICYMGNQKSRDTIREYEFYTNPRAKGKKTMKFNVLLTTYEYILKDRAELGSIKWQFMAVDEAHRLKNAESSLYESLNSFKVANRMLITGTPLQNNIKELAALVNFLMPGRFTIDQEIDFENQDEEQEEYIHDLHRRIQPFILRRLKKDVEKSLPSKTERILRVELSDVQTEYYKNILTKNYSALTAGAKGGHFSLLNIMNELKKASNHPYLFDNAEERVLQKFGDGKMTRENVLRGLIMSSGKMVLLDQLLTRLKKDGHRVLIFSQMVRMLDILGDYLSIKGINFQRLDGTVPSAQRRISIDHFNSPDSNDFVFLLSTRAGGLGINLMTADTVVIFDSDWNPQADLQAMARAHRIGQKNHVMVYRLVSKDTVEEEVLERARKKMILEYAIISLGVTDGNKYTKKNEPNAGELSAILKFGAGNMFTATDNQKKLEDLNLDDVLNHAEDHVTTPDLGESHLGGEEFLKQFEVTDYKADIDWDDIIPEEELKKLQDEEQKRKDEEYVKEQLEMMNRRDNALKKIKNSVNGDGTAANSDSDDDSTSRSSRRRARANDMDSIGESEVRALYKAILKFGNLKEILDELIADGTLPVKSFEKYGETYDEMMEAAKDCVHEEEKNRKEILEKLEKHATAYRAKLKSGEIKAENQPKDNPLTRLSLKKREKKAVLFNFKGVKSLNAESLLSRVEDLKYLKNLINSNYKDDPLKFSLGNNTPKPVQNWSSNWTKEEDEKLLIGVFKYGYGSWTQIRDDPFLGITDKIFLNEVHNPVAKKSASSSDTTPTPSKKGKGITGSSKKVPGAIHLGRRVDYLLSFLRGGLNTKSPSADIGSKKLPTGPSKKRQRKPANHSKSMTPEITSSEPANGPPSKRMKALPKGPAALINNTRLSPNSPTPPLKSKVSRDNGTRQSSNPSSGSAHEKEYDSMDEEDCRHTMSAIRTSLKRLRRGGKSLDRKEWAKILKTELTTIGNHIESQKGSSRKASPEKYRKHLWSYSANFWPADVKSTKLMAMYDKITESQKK
# Chain of Protein translocase subunit SecA (Escherichia coli (strain K12)) (P10408 whole entry): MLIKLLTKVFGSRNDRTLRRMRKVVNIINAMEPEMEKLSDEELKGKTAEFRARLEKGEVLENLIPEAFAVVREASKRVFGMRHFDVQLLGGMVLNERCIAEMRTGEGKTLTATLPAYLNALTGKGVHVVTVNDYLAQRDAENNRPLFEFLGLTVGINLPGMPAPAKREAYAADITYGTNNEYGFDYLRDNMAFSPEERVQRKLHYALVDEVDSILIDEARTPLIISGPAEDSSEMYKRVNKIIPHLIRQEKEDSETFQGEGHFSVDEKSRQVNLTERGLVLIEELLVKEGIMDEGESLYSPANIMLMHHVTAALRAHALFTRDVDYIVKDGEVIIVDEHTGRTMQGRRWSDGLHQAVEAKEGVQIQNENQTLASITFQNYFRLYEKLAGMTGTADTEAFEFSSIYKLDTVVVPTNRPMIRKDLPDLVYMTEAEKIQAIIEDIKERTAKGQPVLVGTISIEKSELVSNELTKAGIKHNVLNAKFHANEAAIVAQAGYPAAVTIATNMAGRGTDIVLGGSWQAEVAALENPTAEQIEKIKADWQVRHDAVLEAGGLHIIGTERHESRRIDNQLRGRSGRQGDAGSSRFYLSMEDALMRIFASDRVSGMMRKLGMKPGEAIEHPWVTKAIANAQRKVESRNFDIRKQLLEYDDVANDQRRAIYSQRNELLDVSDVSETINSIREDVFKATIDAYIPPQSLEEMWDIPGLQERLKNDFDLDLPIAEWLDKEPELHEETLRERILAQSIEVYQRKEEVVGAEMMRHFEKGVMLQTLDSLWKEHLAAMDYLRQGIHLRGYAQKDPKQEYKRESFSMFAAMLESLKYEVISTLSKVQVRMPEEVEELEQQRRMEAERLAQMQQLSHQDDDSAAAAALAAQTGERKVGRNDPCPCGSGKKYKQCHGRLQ
SMILES,Percent Effect [1],Percent Effect [2],Percent Effect [3],Percent Effect [4],Percent Effect [5],Percent Effect [6],Percent Effect [7],Percent Effect [8],Percent Effect [9],Percent Effect [10],Percent Effect [11]
CC(NC(=O)NCC1(N2CCCCC2)CCCCC1)c1nncn1C (stereo unspecified),-6.18%,18.4%,-2.65%,0.417%,1.03%,0%,-0.931%,5.56%,9.36%,18.5%,-6%
c1ccc2oc(NC3CCCN(Cc4noc(C5CC5)n4)C3)nc2c1 (stereo unspecified),-1.73%,-5.41%,-1.19%,-0.829%,4.63%,3.81%,7.93%,-1.13%,2.65%,4.88%,5.42%
Cc1cnn(CC2CN(CC(=O)Nc3sccc3C#N)CCO2)c1 (stereo unspecified),-4.12%,7.89%,0.0642%,13%,0.564%,5.75%,3.17%,18.2%,4.41%,7.32%,-1.67%
O=C(c1cnoc1)N1CCC[C@]2(C[C@H](Oc3ncccc3F)CO2)C1,-4.36%,-30.1%,-3.76%,25%,9.72%,-5.59%,11.7%,9.74%,4.17%,8.64%,-3.75%
O=C(NCCN1CCOCC1)NCc1ncc(-c2ccccc2)o1,-2.93%,2.67%,-6.01%,8.92%,7.3%,0%,16.6%,19.1%,7.1%,13.6%,-0.412%
O=C(NC1CC1)[C@H]1C[C@H]2OCC[C@H]2N(CC2CC2)C1,-4.51%,-2.67%,3.02%,9.5%,-3.28%,-55.7%,0.513%,6.42%,-4.17%,-7.5%,4.05%
Cc1ccc(C(=O)N2CCC3(CC2)CC(c2ccccc2)C(=O)N3)cn1 (stereo unspecified),0.117%,18.7%,-5.79%,-1.61%,1.93%,-48.9%,18.1%,4.12%,1.04%,27.5%,-17.9%
O=C(NCC1CC1)C1CN(C(=O)c2cccc(Cl)c2)CC12CCOCC2 (stereo unspecified),1.58%,10.4%,52.3%,-13.8%,-9.37%,5.81%,16.4%,12.4%,2.12%,-8.97%,-9.61%
CCS(=O)(=O)NC[C@]12COC[C@H]1CN(Cc1cccc(OC)c1)C2,-2.67%,-2.7%,2.37%,5.65%,6.16%,-4.14%,7.93%,11.7%,0%,5.13%,14.6%
Cn1ccnc1CN1CCN(c2ccc(C#N)cn2)CC1,-0.525%,-67.6%,39.5%,9.32%,0.464%,1.29%,6.64%,7.75%,6.93%,15.8%,-4.02%
CCO[C@@H]1CCN(C(=O)c2ccc[nH]2)[C@@H]1Cc1cnn(C)c1,-3.08%,0%,17.3%,-3.48%,-5.91%,3.5%,2.56%,19.4%,4.25%,3.85%,-2.5%
O=C(Nc1ccccn1)C1=NN(c2ccccc2)C(=O)CN1,0.648%,25.3%,-3.03%,-13.4%,1.6%,-5.32%,11.9%,9.82%,6.4%,24.1%,-12.2%
Cn1ncc2c1C(COCC1CC1)CN(Cc1ccoc1)C2 (stereo unspecified),-1.65%,18.9%,1.61%,-6.93%,2.83%,9.87%,23.8%,27.7%,5.41%,20.5%,2.77%
CN1CCN(C[C@@H]2OC[C@H]3CN(Cc4ccsc4)CC[C@H]32)CC1,-2.51%,0%,1.23%,-2.48%,6.95%,-43.2%,5.81%,-3.23%,3.12%,0%,-4.8%
CCN1CC2(CC1=O)CN(C(C)=O)CCN(C(=O)c1ccco1)C2 (stereo unspecified),-1.61%,5.48%,-6.62%,5.12%,-0.595%,-4.79%,5.05%,4.81%,1.04%,3.7%,-1.88%
Cc1ccc(-c2nc(CNC3CCc4ncnn4C3)co2)c(C)c1 (stereo unspecified),-7.34%,-41.6%,-3.33%,17.9%,6.18%,0%,7.09%,9.71%,10.7%,19.5%,80.3%
